Experimental data published in PubChem BioAssay (EPA / NIEHS).
Calls of active or inactive are those of the source. Rule for the calls: active = hit-call score of the fitted dose curve at least 0.9, where 1 is the maximum; inactive = score below 0.9.

Tests used:
[1] = ATG_GLI_CIS: Attagene CIS-FACTORIAL HepG2 Assay for human Zinc Finger Protein GLI1 (AID 2282945); conditions: HepG2, Attagene cis-factorial reporter mRNA, GLI element; actives raise or lower the signal
In short: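 Transiently transfected HepG2 cells report endogenous transcription factor activity via cis-element-driven reporter units. After 24 h compound exposure, reporter mRNA was measured by RT-PCR with capillary electrophoresis; bidirectional fitting against DMSO baseline.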

[2] = biological target: Bile acid receptor (Homo sapiens) (UniProt Q96RI1); test: ATG_IR1_CIS: Attagene CIS-FACTORIAL HepG2 Assay for human Nuclear Receptor Subfamily 1 Group H Member 4 (NR1H4), IR1 submotif (AID 2282946); conditions: IR1 reporter transcription, actives raise or lower the signal
In short: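 Fluorescence of capillary-separated, HpaI-digested RT-PCR reporter products gave IR1-element mRNA induction in HepG2 cells 24 h after dosing. Endogenous transcription factors drove the cis-regulated reporters; activity was fitted bidirectionally against DMSO.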

[3] = ATG_GRE_CIS: Attagene CIS-FACTORIAL HepG2 Assay for human Glucocorticoid Response Elements (GRE) (AID 2282947); conditions: HepG2 GRE cis-reporter, Attagene multiplex mRNA; actives raise or lower the signal
In short: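 Fluorescence intensity of reporter-specific cDNA fragments, separated by capillary electrophoresis, provides the signal. Constructs carry cis-regulating promoters in transiently transfected HepG2 liver cells; 24 h incubation; fitting is bidirectional against DMSO.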

[4] = ATG_ISRE_CIS: Attagene CIS-FACTORIAL HepG2 Assay for human Interferon Regulatory Factor 1 (IRF1) binding to an Interferon-Stimulated Response Element (ISRE) (AID 2282948); conditions: HepG2 ISRE cis-reporter (Attagene), mRNA transcription readout; actives raise or lower the signal
In short: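 Uses HepG2 liver cells transfected with cis-regulated reporters and measures mRNA 24 h post-dosing through RT-PCR, primer-extension labelling and capillary electrophoresis, with DMSO as negative control.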

[5] = ATG_M_32_CIS: Attagene CIS-FACTORIAL HepG2 Assay for M32 Transcription Factor (Internal Marker) (AID 2282949); conditions: HepG2 Attagene cis-factorial M32 reporter, mRNA; actives raise or lower the signal;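 note: background control marker of the multiplexed CIS panel rather than a real target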
In short: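 HepG2 human liver cells transiently transfected with cis-promoter-driven multiple reporter transcription units, dosed 24 h. Reporter mRNA quantified by RT-PCR, FAM-labelled primer extension, HpaI digest and capillary electrophoresis; bidirectional fit versus DMSO baseline.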

[6] = ATG_M_06_CIS: Attagene CIS-FACTORIAL HepG2 Assay for M06 Transcription Factor (Internal Marker) (AID 2282950); conditions: HepG2 Attagene CIS-FACTORIAL M06 internal marker reporter; actives raise or lower the signal
In short: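 Serves as a background control readout. Transfected HepG2 exposed to compounds for 24 h, then reporter transcripts quantified by fluorescent RT-PCR and capillary electrophoresis. Both directions fitted against DMSO baseline.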

[7] = biological target: Hypoxia-inducible factor 1-alpha (Homo sapiens) (UniProt Q16665); test: ATG_HIF1a_CIS: Attagene CIS-FACTORIAL HepG2 Assay for human Hypoxia Inducible Factor 1 (HIF1A) (AID 2282951); conditions: HepG2 Attagene cis-factorial HIF1a reporter transcription; actives raise or lower the signal
In short: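 HepG2 cells transiently transfected with multiple cis-regulated reporter transcription units measure endogenous transcription factor activity. After 24 h exposure, reporter mRNA is quantified by RT-PCR with 6-FAM labelling, HpaI digestion and capillary electrophoresis. Bidirectional fitting against DMSO.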

[8] = biological target: Hepatocyte nuclear factor 6 (Homo sapiens) (UniProt Q9UBC0); test: ATG_HNF6_CIS: Attagene CIS-FACTORIAL HepG2 Assay for human Hepatocyte Nuclear Factor 6 (HNF6) (AID 2282952); conditions: HepG2 Attagene cis-factorial HNF6 reporter transcription; actives raise or lower the signal
In short: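 Endogenous factor activity read in transiently transfected HepG2 via promoter-regulated reporter transcripts. RNA harvested 24 h post-dosing, reverse-transcribed, PCR-amplified, FAM-labelled, HpaI-digested and resolved by capillary electrophoresis; fitted in both directions against DMSO.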

[9] = biological target: Heat shock factor protein 1 (Homo sapiens) (UniProt Q00613); test: ATG_HSE_CIS: Attagene CIS-FACTORIAL HepG2 Assay for human Heat Shock Transcription Factor 1 (HSE) (AID 2282953); conditions: HepG2 HSE cis-reporter, Attagene RNA transcription; actives raise or lower the signal
In short: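 Endogenous transcription factor activity in transiently transfected HepG2, read as reporter mRNA by RT-PCR with fluorescent capillary electrophoresis after 24 h. Gain or loss of signal fitted versus DMSO baseline.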

[10] = ATG_MRE_CIS: Attagene CIS-FACTORIAL HepG2 Assay for human Metal Responsive Element (MRE) (AID 2282954); conditions: HepG2 MRE cis-reporter transcription, Attagene multiplex; actives raise or lower the signal
In short: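 Measured here is mRNA induction from an MRE cis-element reporter in HepG2 after 24 h, quantified by fluorescence of labelled RT-PCR products on capillary electrophoresis; gain- and loss-of-signal fits use DMSO as baseline.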

[11] = ATG_PBREM_CIS: Attagene CIS-FACTORIAL HepG2 Assay for human Phenobarbital-responsive Enhancer Module (PBREM) (AID 2282955); conditions: HepG2 PBREM cis-reporter, Attagene multiplexed transcription; actives raise or lower the signal
In short: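 HepG2 cells transiently transfected with multiple cis-regulated reporter units measure endogenous transcription factor activity; 24 h compound exposure. Reporter mRNA quantified by RT-PCR, fluorescent labelling, HpaI digestion and capillary electrophoresis; bidirectional fit versus DMSO.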

[12] = biological target: Paired box protein Pax-6 (Homo sapiens) (UniProt P26367); test: ATG_Pax6_CIS: Attagene CIS-FACTORIAL HepG2 Assay for human Paired Box 6 (PAX6) (AID 2282956); conditions: HepG2 CIS-FACTORIAL PAX6 reporter transcription, RNA readout; actives raise or lower the signal
In short: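 DMSO-referenced bidirectional fits of reporter mRNA fluorescence; HepG2 with transient cis-promoter MRTUs, 24 h post-dose, RT-PCR plus capillary electrophoresis detection.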

[13] = ATG_PXRE_CIS: Attagene CIS-FACTORIAL HepG2 Assay for human Pregnane X Receptor Element (PXRE) (AID 2282957); conditions: HepG2 Attagene CIS-FACTORIAL PXRE reporter, mRNA; actives raise or lower the signal
In short: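 Reporter transcripts under endogenous PXR-responsive cis-regulation quantified from total RNA of transfected HepG2 cells 24 h post-dosing, via RT-PCR with fluorescent primer extension and capillary electrophoresis. Gain or loss of signal fitted against DMSO baseline.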

[14] = ATG_PPRE_CIS: Attagene CIS-FACTORIAL HepG2 Assay for human Peroxisome Proliferator-activated Response Element (PPRE) (AID 2282958); conditions: HepG2 PPRE cis-element reporter, Attagene transcription factor profiling; actives raise or lower the signal
In short: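 HepG2 cells are transiently transfected with multiplexed cis-promoter reporter units to report endogenous PPAR activity. After 24 h dosing, reporter mRNA is read by RT-PCR and capillary electrophoresis. Fitting is bidirectional against DMSO.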

[15] = ATG_Sox_CIS: Attagene CIS-FACTORIAL HepG2 Assay for human SRY-box transcription factor (SOX) (AID 2282960); conditions: HepG2 Attagene cis-factorial SOX reporter, mRNA; actives raise or lower the signal
In short: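 HepG2 cells transiently transfected with multiple cis-regulated reporter units, then dosed for 24 h. Reporter mRNA quantified by RT-PCR, fluorescent labelling, HpaI digestion and capillary electrophoresis; bidirectional fit versus DMSO.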

[16] = biological target: Transcription factor Sp1 (Homo sapiens) (UniProt P08047); test: ATG_Sp1_CIS: Attagene CIS-FACTORIAL HepG2 Assay for human Specificity Protein 1 (Sp1) (AID 2282961); conditions: HepG2 Sp1 cis-reporter transcription, actives raise or lower the signal
In short: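 HepG2 cells transiently transfected with multiplexed cis-regulated reporter constructs, chemical exposure 24 h. Reporter mRNA quantified by RT-PCR with capillary electrophoresis; bidirectional fit relative to DMSO.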

[17] = ATG_SREBP_CIS: Attagene CIS-FACTORIAL HepG2 Assay for human Sterol Regulatory Element Binding (SREBP) (AID 2282962); conditions: HepG2 Attagene cis-factorial SREBP reporter, mRNA; actives raise or lower the signal
In short: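 In this cis-format assay, HepG2 liver cells express reporters controlled by promoter elements responsive to native transcription factors. Exposure lasts 24 h; reporter mRNA fluorescence from capillary electrophoresis gives the signal, fitted bidirectionally against DMSO.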

[18] = biological target: Signal transducer and activator of transcription 3 (Homo sapiens) (UniProt P40763); test: ATG_STAT3_CIS: Attagene CIS-FACTORIAL HepG2 Assay for human Signal Transducer and Activator of Transcription 3 (STAT3) (AID 2282963); conditions: HepG2, Attagene cis-factorial STAT3 reporter transcription; actives raise or lower the signal
In short: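 Fluorescence intensity of 6-FAM-labelled reporter fragments, separated by capillary electrophoresis after RT-PCR, gave the signal. Cells were HepG2 transfected with cis-element reporter units and treated 24 h; fitting was bidirectional relative to DMSO.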

[19] = ATG_TA_CIS: Attagene CIS-FACTORIAL HepG2 Assay for human TA Basal Promoter (AID 2282964); conditions: HepG2 Attagene CIS-factorial TA basal promoter reporter; actives raise or lower the signal
In short: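 Background-control readout: TA basal promoter reporter mRNA, fitted in both directions relative to DMSO. Measured by RT-PCR and capillary electrophoresis 24 hours after treating HepG2 human liver cells transiently carrying multiplexed cis-regulated reporter constructs.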

[20] = ATG_RORE_CIS: Attagene CIS-FACTORIAL HepG2 Assay for human RAR-related Orphan Receptor Element (RORE) (AID 2282959); conditions: HepG2 Attagene cis-factorial RORE reporter, mRNA; actives raise or lower the signal
In short: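 HepG2 cells carrying transiently transfected cis-regulated reporter units; RORE-driven reporter mRNA quantified 24 h post-dosing by RT-PCR, 6-FAM primer extension, HpaI digestion and capillary electrophoresis. Bidirectional fit versus DMSO.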

Measured: AC50

Chain of Paired box protein Pax-6 (Homo sapiens) (P26367 whole entry, looked up): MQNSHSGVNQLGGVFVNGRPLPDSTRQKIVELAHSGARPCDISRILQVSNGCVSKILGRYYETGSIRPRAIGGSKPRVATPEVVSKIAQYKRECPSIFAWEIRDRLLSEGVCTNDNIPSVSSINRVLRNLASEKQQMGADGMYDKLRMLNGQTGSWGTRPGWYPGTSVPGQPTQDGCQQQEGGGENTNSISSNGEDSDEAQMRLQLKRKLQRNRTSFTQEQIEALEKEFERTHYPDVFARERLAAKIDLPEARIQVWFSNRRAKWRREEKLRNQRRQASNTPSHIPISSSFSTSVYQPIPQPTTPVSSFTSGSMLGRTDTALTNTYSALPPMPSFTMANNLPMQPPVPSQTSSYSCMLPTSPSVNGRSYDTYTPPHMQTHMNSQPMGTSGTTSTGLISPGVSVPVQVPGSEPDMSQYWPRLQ
Chain of Hepatocyte nuclear factor 6 (Homo sapiens) (Q9UBC0 whole entry, looked up): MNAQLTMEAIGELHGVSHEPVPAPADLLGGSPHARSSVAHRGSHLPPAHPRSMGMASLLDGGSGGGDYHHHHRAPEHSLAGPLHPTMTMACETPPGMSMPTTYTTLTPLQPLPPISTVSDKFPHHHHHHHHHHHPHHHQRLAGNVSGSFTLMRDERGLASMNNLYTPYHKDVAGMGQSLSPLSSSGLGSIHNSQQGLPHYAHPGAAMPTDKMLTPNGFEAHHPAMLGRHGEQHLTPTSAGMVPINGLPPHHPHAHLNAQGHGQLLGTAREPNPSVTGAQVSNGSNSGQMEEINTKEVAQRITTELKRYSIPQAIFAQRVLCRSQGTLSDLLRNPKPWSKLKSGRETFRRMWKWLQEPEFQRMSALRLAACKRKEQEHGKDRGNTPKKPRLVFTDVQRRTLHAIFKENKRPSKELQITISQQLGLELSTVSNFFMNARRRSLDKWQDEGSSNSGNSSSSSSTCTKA
Chain of Bile acid receptor (Homo sapiens) (Q96RI1 whole entry, looked up): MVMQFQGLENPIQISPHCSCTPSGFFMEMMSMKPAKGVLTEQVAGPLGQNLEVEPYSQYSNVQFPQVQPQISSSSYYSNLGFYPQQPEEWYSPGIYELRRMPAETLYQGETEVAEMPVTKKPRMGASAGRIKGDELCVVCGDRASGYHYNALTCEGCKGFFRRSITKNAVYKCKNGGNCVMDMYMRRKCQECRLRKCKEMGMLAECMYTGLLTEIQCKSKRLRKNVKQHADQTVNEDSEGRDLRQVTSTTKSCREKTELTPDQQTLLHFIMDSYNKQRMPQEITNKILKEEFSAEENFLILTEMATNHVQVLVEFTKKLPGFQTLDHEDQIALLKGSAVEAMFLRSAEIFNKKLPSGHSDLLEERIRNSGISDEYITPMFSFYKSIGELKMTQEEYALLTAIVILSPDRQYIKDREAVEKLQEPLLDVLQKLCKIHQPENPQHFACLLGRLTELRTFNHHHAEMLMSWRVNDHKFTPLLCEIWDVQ
Chain of Heat shock factor protein 1 (Homo sapiens) (Q00613 whole entry, looked up): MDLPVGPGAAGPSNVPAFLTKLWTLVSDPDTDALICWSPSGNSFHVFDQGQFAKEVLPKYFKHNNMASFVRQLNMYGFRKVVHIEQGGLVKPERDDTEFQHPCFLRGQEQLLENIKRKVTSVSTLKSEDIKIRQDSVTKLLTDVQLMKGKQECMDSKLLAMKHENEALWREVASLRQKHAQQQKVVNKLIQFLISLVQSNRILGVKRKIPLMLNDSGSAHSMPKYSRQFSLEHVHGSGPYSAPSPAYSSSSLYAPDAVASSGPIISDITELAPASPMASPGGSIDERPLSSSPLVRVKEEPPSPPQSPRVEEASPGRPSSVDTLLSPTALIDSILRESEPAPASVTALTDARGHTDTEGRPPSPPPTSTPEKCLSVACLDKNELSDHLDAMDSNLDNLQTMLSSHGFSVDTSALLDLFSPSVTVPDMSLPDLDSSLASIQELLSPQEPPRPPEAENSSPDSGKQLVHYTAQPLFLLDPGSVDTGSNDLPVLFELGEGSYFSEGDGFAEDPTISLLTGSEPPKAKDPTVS
Chain of Transcription factor Sp1 (Homo sapiens) (P08047 whole entry, looked up): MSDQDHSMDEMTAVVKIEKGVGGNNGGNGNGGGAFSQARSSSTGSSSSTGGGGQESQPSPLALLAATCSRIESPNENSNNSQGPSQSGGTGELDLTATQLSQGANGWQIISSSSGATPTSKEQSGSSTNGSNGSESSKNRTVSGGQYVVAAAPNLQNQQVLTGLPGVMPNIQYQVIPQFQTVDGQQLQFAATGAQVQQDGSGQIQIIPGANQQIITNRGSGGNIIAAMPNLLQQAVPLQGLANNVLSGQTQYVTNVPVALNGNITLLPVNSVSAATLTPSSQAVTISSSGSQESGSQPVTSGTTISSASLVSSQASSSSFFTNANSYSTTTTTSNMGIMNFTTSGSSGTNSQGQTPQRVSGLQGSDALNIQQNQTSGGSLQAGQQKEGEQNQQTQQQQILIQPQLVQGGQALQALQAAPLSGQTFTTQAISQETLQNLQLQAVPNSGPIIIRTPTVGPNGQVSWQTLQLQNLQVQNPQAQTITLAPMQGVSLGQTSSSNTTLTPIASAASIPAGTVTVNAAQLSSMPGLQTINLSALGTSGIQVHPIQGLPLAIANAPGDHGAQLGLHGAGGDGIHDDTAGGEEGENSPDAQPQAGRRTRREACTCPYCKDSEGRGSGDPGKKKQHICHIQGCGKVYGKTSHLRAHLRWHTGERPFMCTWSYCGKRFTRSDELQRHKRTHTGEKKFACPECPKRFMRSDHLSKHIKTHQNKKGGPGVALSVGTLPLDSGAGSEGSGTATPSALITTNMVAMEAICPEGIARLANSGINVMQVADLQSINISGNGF
Chain of Signal transducer and activator of transcription 3 (Homo sapiens) (P40763 whole entry, looked up, the tested form may be a part): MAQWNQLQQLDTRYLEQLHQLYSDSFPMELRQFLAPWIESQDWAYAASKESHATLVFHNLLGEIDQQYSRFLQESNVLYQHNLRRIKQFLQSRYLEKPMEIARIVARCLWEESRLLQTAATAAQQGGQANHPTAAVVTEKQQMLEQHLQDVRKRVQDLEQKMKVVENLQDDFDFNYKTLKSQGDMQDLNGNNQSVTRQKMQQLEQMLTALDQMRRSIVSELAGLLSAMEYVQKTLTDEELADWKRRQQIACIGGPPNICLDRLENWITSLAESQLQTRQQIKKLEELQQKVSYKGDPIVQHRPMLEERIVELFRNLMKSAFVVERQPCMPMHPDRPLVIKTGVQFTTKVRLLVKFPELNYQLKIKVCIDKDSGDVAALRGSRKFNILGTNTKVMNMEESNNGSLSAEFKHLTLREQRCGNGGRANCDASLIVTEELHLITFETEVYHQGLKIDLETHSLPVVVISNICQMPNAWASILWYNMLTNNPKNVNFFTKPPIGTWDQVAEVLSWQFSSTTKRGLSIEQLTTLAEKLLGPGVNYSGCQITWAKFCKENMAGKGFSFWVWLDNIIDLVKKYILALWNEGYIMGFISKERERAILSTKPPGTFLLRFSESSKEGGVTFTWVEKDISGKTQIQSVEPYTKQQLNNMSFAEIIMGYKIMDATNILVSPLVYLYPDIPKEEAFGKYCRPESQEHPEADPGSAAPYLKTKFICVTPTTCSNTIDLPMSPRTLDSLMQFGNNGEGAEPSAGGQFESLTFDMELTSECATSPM
Chain of Hypoxia-inducible factor 1-alpha (Homo sapiens) (Q16665 whole entry, looked up): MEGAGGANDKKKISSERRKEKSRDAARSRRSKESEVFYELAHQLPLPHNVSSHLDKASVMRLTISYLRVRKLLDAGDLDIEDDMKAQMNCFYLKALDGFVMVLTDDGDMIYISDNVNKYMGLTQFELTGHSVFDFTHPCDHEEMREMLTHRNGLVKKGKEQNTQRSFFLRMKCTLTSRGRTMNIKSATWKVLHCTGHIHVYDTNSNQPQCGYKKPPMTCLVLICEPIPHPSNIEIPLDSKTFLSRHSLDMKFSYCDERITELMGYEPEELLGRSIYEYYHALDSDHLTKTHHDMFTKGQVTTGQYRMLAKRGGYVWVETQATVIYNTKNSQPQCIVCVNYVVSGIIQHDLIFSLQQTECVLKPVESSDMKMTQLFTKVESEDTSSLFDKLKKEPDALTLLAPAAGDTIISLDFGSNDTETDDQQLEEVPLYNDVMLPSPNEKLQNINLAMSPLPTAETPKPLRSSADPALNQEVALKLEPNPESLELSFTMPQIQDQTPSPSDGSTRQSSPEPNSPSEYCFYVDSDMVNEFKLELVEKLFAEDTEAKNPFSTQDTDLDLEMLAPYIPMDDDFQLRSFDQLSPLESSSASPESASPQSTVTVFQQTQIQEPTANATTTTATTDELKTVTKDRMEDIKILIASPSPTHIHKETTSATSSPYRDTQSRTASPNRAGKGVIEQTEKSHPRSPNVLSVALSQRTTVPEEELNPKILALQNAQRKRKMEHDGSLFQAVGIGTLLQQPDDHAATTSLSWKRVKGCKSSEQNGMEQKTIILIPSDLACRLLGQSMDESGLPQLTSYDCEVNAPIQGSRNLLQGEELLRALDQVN

CC(C)CCCC(C)CCO (centres undefined)
inactive: [1] | [2] | [3] | [4] | [5] | [6] | [7] | [8] | [9] | [10] | [11] | [12] | [13] | [14] | [15] | [16] | [17] | [18] | [19]

CN1CN(C)CN(C)C1
active: [4] 74.3 µM | [9] 160 µM | [10] 182 µM | [13] 49.5 µM
inactive: [1] | [2] | [3] | [5] | [6] | [7] | [8] | [11] | [12] | [14] | [20] | [15] | [16] | [17] | [18] | [19]

CC(O)C#CC(C)O (centres undefined)
inactive: [3] | [5] | [6] | [7] | [11] | [14] | [20] | [17] | [18] | [19]
active: [1] 142 µM | [2] 67.7 µM | [4] 99.5 µM | [8] 70.5 µM | [9] 78.2 µM | [10] 57.2 µM | [12] 81.3 µM | [13] 148 µM | [15] 77.1 µM | [16] 73.1 µM

N#Cc1ccccc1O
inactive: [1] | [2] | [3] | [4] | [5] | [6] | [7] | [8] | [9] | [10] | [11] | [12] | [13] | [14] | [20] | [15] | [16] | [17] | [18] | [19]

CCOCOCC
inactive: [1] | [2] | [3] | [4] | [5] | [6] | [7] | [8] | [9] | [10] | [11] | [12] | [13] | [14] | [20] | [15] | [16] | [17] | [18] | [19]

OCC(F)(F)C(F)(F)C(F)(F)CO
inactive: [1] | [2] | [3] | [4] | [5] | [6] | [7] | [8] | [9] | [10] | [11] | [12] | [13] | [14] | [20] | [15] | [16] | [17] | [18] | [19]

Oc1ccc(C2(c3ccc(O)c(C4CCCCC4)c3)CCCCC2)cc1C1CCCCC1
active: [3] 33.4 µM | [4] 55.9 µM | [9] 8.18 µM | [10] 11.1 µM | [11] 8.53 µM | [12] 14.4 µM | [13] 0.175 µM | [15] 7.42 µM | [17] 27 µM | [18] 62.4 µM
inactive: [1] | [2] | [5] | [6] | [7] | [8] | [14] | [20] | [16] | [19]
